Compound activity as filed in PubChem.
Sampled rows, rich in hits. Any-hit rate of the full collection: about 19%.
ELG1 DNA repair: inhibitors of ELG1-dependent DNA repair in HEK293T cells | HEK293T ELG1-luciferase reporter, luminescence, 16 h; DNA damage induced by 5-fluorouridine | Potency, µM (doses to about 46.1 µM), hits mostly inhibitors | AID 504467 | actives 2.3% (n = 330,000); also: nearly all actives have a fitted effect of over 55% in size
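In this reporter screen, reduction of luminescence relative to DMSO vehicle indicated activity. Compounds and 5-fluorouridine were added together to 2,000 cells per well, incubated for 16 hr at 37 °C, then developed with ONE-Glo.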
HT1080-NT tox: kills 2HG-producing HT-1080-NT fibrosarcoma cells; actives 1.6% (n = 360,000); Potency, µM (top dose mostly 46.1 µM), hits mostly cytotoxic; AID 686970; HT-1080-NT fibrosarcoma viability, CellTiter-Glo ATP luminescence, 48 h;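 also: NT is the 2HG producing partner of a matched IDH1 knockdown line; nearly all actives have a fitted effect of over 55% in size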
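Luminescent CellTiter-Glo readout after 48 hours of compound exposure at 37 degrees C defined viability of HT-1080-NT cells. Activity was normalized to DMSO wells and cell-free media wells; concentration-response curves were fitted and assigned curve classes.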
DT40 TDP1 no CPT: qHTS for Inhibitors of human tyrosyl-DNA phosphodiesterase 1 (TDP1): qHTS in cells in absence of CPT. Potency, µM (series often up to 46.2 µM), hits mostly inhibitors. DT40 Tdp1-/- hTDP1 cells, no CPT, ATP luminescence, 48 h. AID 686978, 2013. actives 15% (n = 420,000); also: nearly all actives have a fitted effect of over 55% in size
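Chicken DT40 Tdp1-/- cells complemented with human TDP1, screened without camptothecin (DMSO vehicle only), 400 cells/well. Compounds pin-transferred, cells incubated at 37 °C for at least 48 hr. Growth read as ATP-dependent luminescence (CellTiter-Glo, 30 min at RT).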
IL1B secr inh: inflammasome signaling inhibition, IL-1 beta readout. activity change, % at 57.5 µM. THP-1 LPS/ATP IL-1B secretion, AlphaLISA, 16 h; stronger effect = lower value. actives 4.7% (n = 360,000). AID 743279; in the data active = activity change below about -50%; inconclusive = mostly about -30% to -49%
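Secreted IL-1B measured by AlphaLISA bead assay after 16 h compound exposure of THP-1 cells; compounds (final up to 57.5 uM) added 1 h before LPS (250 ng/mL) and ATP (1.25 mM) stimulation; lower signal means less secretion.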
TDP1 cell CPT: DT40-hTDP1 cell growth loss with CPT; chicken DT40 Tdp1-/-;hTDP1 cells + 20 nM CPT, ATP luminescence, 48 h; Potency, µM (top dose mostly 46.2 µM), usual class: inhibitors; actives 12% (n = 420,000); AID 686979; also: nearly all actives have a fitted effect of over 55% in size
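Cell growth measured by CellTiter-Glo luminescence after a minimum 48 h, 37 C compound exposure with 20 nM CPT in Tdp1-knockout DT40 cells stably expressing hTDP1, seeded 400/well; qHTS titration format.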
HT1080 IDH1KD tx: toxicity to HT-1080 IDH1 knockdown cells (counter line). Potency, µM (top dose mostly 46.1 µM), usual class: cytotoxic. actives 2% (n = 360,000). HT-1080 IDH1 knockdown viability, ATP luminescence, 48 h
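Using the IDH1-knockdown HT-1080 line run in the same batch and compound series as the NT line, viability after 48 h at 37 °C was determined by CellTiter-Glo luminescence and expressed as % activity.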
Large screens that a line does not name were inactive. Unless noted, calls follow the shape of the dose curve; as a rule, active = well fitted curve in the direction sought with a large enough effect; inconclusive = small, poorly fitted or top-dose-only effect, or another doubt; inactive = no such curve, though single readings can be large; an effect the other way counts as inactive or inconclusive.

CCOC(=O)C1CCCN(CC(=O)N(C)c2c(N)n(Cc3ccccc3)c(=O)[nH]c2=O)C1 (stereo unspecified)	none
CCOC(=O)C1CCC(CN(Cc2ccc(Cl)cc2)S(=O)(=O)c2cccc(Cl)c2C)CC1 (stereo unspecified)	DT40 TDP1 no CPT 18µM, TDP1 cell CPT 23µM (no result: ELG1 DNA repair, HT1080-NT tox, IL1B secr inh, HT1080 IDH1KD tx)
COc1ccc(F)cc1C(=O)C1CCCN(Cc2cn(C)c3ccccc23)C1 (stereo unspecified)	HT1080-NT tox inconclusive, DT40 TDP1 no CPT 13µM, IL1B secr inh -78, TDP1 cell CPT 15µM, HT1080 IDH1KD tx inconclusive
Cc1c(CCOC(=O)c2cccc([N+](=O)[O-])c2)sc[n+]1CC(=O)c1ccccc1	ELG1 DNA repair inconclusive, DT40 TDP1 no CPT inconclusive, TDP1 cell CPT 8.2µM
NC(Cc1ccc(Cl)cc1)c1csc(Nc2cc(NCCCO)ncn2)n1 (stereo unspecified)	HT1080-NT tox inconclusive, DT40 TDP1 no CPT 15µM, IL1B secr inh -60, TDP1 cell CPT inconclusive, HT1080 IDH1KD tx inconclusive (no result: ELG1 DNA repair)
COc1ccccc1-c1cnc(C(O)c2ccc(C)cc2C)[nH]1 (stereo unspecified)	DT40 TDP1 no CPT inconclusive (no result: ELG1 DNA repair)
COc1ccc(N2CCN(C(c3cccc(OC)c3OC)c3nnnn3C3CCCC3)CC2)cc1 (stereo unspecified)	DT40 TDP1 no CPT inconclusive, IL1B secr inh inconclusive, TDP1 cell CPT inconclusive
Cn1c(=O)n(C)c2cc(NS(=O)(=O)c3ccc(C(C)(C)C)cc3)c(NCc3ccccc3)cc21	DT40 TDP1 no CPT 23µM, TDP1 cell CPT 21µM (no result: ELG1 DNA repair, HT1080-NT tox, IL1B secr inh, HT1080 IDH1KD tx)
C[C@@H]1CN([C@H](C)CO)C(=O)CCCn2nncc2CO[C@@H]1CN(C)S(=O)(=O)c1ccc(Oc2ccccc2)cc1	DT40 TDP1 no CPT inconclusive, TDP1 cell CPT inconclusive (no result: ELG1 DNA repair)
Cc1ccc(S(=O)(=O)N(C)C)cc1NC(=O)CN1C(=O)NC2(CCCCCCC2)C1=O	none
COc1ccccc1/C=C/C(=O)NCCC1=CCCCC1	ELG1 DNA repair inconclusive, IL1B secr inh -50.1
O=C(O)c1ccc([N+](=O)[O-])c(CS(=O)(=O)c2ccccc2)c1	none
Cc1cccc(N2CCN(C(=O)C3CCN(S(=O)(=O)c4ccc5c(c4)oc(=O)n5C)CC3)CC2)c1C	DT40 TDP1 no CPT 3.7µM, TDP1 cell CPT 4.6µM (no result: ELG1 DNA repair, HT1080-NT tox, IL1B secr inh, HT1080 IDH1KD tx)
Cc1cccc(NC(=S)NC(NC(=O)OCc2ccccc2)C(Cl)(Cl)Cl)c1 (stereo unspecified)	HT1080-NT tox inconclusive, DT40 TDP1 no CPT inconclusive, TDP1 cell CPT 23µM, HT1080 IDH1KD tx inconclusive
CCCN(CCC)C(=O)Cn1c(=O)n(-c2cccc(C)c2)c(=O)c2c1c1cc(OC)ccc1n2C	DT40 TDP1 no CPT 23.1µM, TDP1 cell CPT 14.6µM (no result: ELG1 DNA repair, HT1080-NT tox, IL1B secr inh, HT1080 IDH1KD tx)
CC(C)(C)c1ccc(S(=O)(=O)NCCc2ccncc2)cc1	DT40 TDP1 no CPT 16µM, TDP1 cell CPT inconclusive
CCn1c(C)c(Br)c(=O)c(C(=O)OC)c1-c1ccc(Cl)cc1	none
COc1ccc(S(=O)(=O)Nc2cc3c(cc2NCc2ccccc2)n(C)c(=O)n3C)cc1OC	DT40 TDP1 no CPT 21µM, TDP1 cell CPT inconclusive (no result: ELG1 DNA repair, HT1080-NT tox, IL1B secr inh, HT1080 IDH1KD tx)
CCOC(=O)c1ccc2c(c1)nc(C1CCN(S(=O)(=O)c3cccs3)CC1)n2CC	ELG1 DNA repair inconclusive, HT1080-NT tox inconclusive, DT40 TDP1 no CPT inconclusive, IL1B secr inh -79, TDP1 cell CPT 15µM, HT1080 IDH1KD tx inconclusive
O=C(/C=C/c1ccccc1Cl)Nc1ccccc1	ELG1 DNA repair inconclusive, IL1B secr inh -65
Cn1cc(CN2CCCC(CNC(=O)c3ccc4c(c3)OCO4)C2)c2ccccc21 (stereo unspecified)	ELG1 DNA repair inconclusive, DT40 TDP1 no CPT inconclusive
Cc1ccc(NC(=O)COc2ccc(Br)cc2CO)cc1S(=O)(=O)N1CCOCC1	ELG1 DNA repair 20.6µM, DT40 TDP1 no CPT 18.4µM, TDP1 cell CPT inconclusive
Cc1c(CC(C)(C)C(=O)O)n(Cc2ccc(Cl)cc2)c2ccc(F)cc12	none (no result: ELG1 DNA repair, HT1080-NT tox, IL1B secr inh, HT1080 IDH1KD tx)
Cc1ccc(-n2ncc(C(=O)NCCN3CCCC3)c2C2CCN(C(=O)OC(C)(C)C)CC2)cc1	DT40 TDP1 no CPT inconclusive, TDP1 cell CPT 23µM (no result: ELG1 DNA repair, HT1080-NT tox, IL1B secr inh, HT1080 IDH1KD tx)
CCOc1ccc(N(CC(=O)Nc2ccccc2OCC)S(=O)(=O)c2c(C)noc2C)cc1	HT1080-NT tox 2.31µM, DT40 TDP1 no CPT 3.26µM, TDP1 cell CPT 5.17µM, HT1080 IDH1KD tx 2.31µM
CCCCOC(=O)c1cccc(NC(=O)/C=C/c2ccccc2Cl)c1	DT40 TDP1 no CPT 21µM, TDP1 cell CPT inconclusive (no result: ELG1 DNA repair, HT1080-NT tox, IL1B secr inh, HT1080 IDH1KD tx)
COC(=O)[C@@]1(Cc2ccc(F)cc2)[C@H]2c3cc(C(=O)N4CCCC4)n(Cc4ccc(C)c(F)c4F)c3C[C@H]2CN1C(=O)c1ccccc1	HT1080-NT tox inconclusive, DT40 TDP1 no CPT 23µM, TDP1 cell CPT inconclusive, HT1080 IDH1KD tx inconclusive (no result: ELG1 DNA repair)
O=C(COC(=O)c1cnccn1)NC1CCCc2ccccc21 (stereo unspecified)	ELG1 DNA repair inconclusive
CSc1ccccc1C(=O)C1CCCN(Cc2c(C)n(C)n(-c3ccccc3)c2=O)C1 (stereo unspecified)	DT40 TDP1 no CPT 29µM, TDP1 cell CPT inconclusive
Cc1ccc(-c2csc(NC(=O)COC(=O)c3cccc(S(=O)(=O)N4CCOCC4)c3)n2)cc1	ELG1 DNA repair inconclusive
COc1cccc(CNC(=O)[C@@H]2CCCN2C(=O)[C@@H]2CCCN2C(=O)OC(C)(C)C)c1	none (no result: ELG1 DNA repair)
OCCN1CCN(CCCN2c3ccccc3CCc3ccccc32)CC1	DT40 TDP1 no CPT inconclusive, TDP1 cell CPT inconclusive (no result: ELG1 DNA repair)
Cc1nnc(Sc2nc3c(c(=O)n(C)c(=O)n3C)n2Cc2ccc(Cl)cc2)s1	DT40 TDP1 no CPT 16.4µM, TDP1 cell CPT inconclusive
COc1ccc2c(c1)c1c(c(=O)n(-c3ccccc3C)c(=O)n1Cc1cccc(C(F)(F)F)c1)n2C	DT40 TDP1 no CPT 3.66µM, TDP1 cell CPT 3.66µM (no result: ELG1 DNA repair, HT1080-NT tox, IL1B secr inh, HT1080 IDH1KD tx)
